# According to the supplement of paper PMC12350171:
# Structures can show the parent of a compound that is named as a salt.
# Tested on: Haemophilus parainfluenzae
# Test: growth AUC normalised to DMSO control (fraction of control); higher = less growth inhibition, active = hit call of the paper
# Settings: 20 µM;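 active = AUC significantly below DMSO controls by Student t-fit with adjusted P under 0.01; inactive = not significantly reduced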
# Method in brief: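 After two anaerobic passages, pathogens were added at a starting OD578 of 0.01 to pre-reduced mGAM plates holding compound at 20 μM with 1% DMSO; hemin and NAD were supplemented for Haemophilus parainfluenzae. Sealed with breathable membranes, plates were read at OD578 hourly for 24 h, in three biological replicates. The trapezoidal rule, applied up to the exponential-to-stationary transition, gave the growth-curve AUC, which was normalised to DMSO controls on the same plate.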
row,Compound,growth AUC normalised to DMSO control
1,COc1c(N2C[C@@H]3CCCN[C@@H]3C2)c(F)cc2c(=O)c(C(=O)O)cn(C3CC3)c12 [Moxifloxacin],0.0254 (active)
2,CCC(=O)O[C@]1(C(=O)SCF)[C@H](C)C[C@H]2[C@@H]3C[C@H](F)C4=CC(=O)C=C[C@]4(C)[C@@]3(F)[C@@H](O)C[C@@]21C [Fluticasone propionate],0.997 (inactive)
3,CC(=O)[C@H]1CC[C@H]2[C@@H]3C=CC4=CC(=O)CC[C@@]4(C)[C@@H]3CC[C@]12C [Dydrogesterone],1.02 (inactive)
4,COc1cc(N)c(Cl)cc1C(=O)NC1CCN(CCCOc2ccc(F)cc2)CC1OC (centres undefined) [Cisapride],1.03 (inactive)
5,CN1CCN(CCCN2c3ccccc3Sc3ccc(S(=O)(=O)N(C)C)cc32)CC1 [Thioproperazine dimesylate],1.01 (inactive)
6,CC(C)NC[C@H](O)COc1cccc2ccccc12 [(S)-(-)-Propranolol hydrochloride],1.03 (inactive)
7,CS(=O)(=O)c1ccc(C2=C(c3ccccc3)C(=O)OC2)cc1 [Rofecoxib],0.964 (inactive)
8,Cc1c(NC(=O)c2cccnc2)c(=O)n(-c2ccccc2)n1C [Nifenazone],1.01 (inactive)
9,Cc1nc2n(c(=O)c1CCN1CCC(c3noc4cc(F)ccc34)CC1)CCCC2 [Risperidone],1 (inactive)
10,OCCN1C[C@H](O)[C@@H](O)[C@H](O)[C@H]1CO [Miglitol],0.925 (inactive)
11,N[C@@H](C(=O)N[C@@H]1C(=O)N2C(C(=O)O)=C(Cl)CS[C@H]12)c1ccccc1 [Cefaclor hydrate],0.97 (inactive)
12,CCCN(CCC)C(=O)C(CCC(=O)O)NC(=O)c1ccccc1 (centres undefined) [Proglumide],1.03 (inactive)
13,N=C(N)NCc1cccc(I)c1 [Iobenguane sulfate],1.02 (inactive)
14,Cc1cccc(C)c1NC(=O)C(C)N (centres undefined) [Tocainide hydrochloride],0.99 (inactive)
15,Cc1ncc(C[n+]2csc(CCO)c2C)c(N)n1 [Thiamine hydrochloride],0.964 (inactive)
16,c1ccc2c(c1)CCCC2C1=NCCN1 (centres undefined) [Tetrahydrozoline hydrochloride],0.986 (inactive)
17,CCC1(c2ccccc2)NC(=O)N(C)C1=O (centres undefined) [Mephenytoin],1.04 (inactive)
18,CN(C)/N=N/c1[nH]cnc1C(N)=O [Dacarbazine],0.999 (inactive)
19,COc1cnc(NS(=O)(=O)c2ccc(N)cc2)nc1 [Sulfameter],0.98 (inactive)
20,CCn1cc(C(=O)O)c(=O)c2cnc(N3CCNCC3)nc21 [Pipemidic acid],0.915 (inactive)

row,Compound,growth AUC normalised to DMSO control
1,Clc1ccc(C(Cn2ccnc2)OCc2csc3c(Cl)cccc23)c(Cl)c1 (centres undefined) [Sertaconazole nitrate],1.07 (inactive)
2,CO[C@H]1/C=C/O[C@@]2(C)Oc3c(C)c(O)c4c(O)c(c5c(nc6cc(C)ccn65)c4c3C2=O)NC(=O)/C(C)=C\C=C\[C@H](C)[C@H](O)[C@@H](C)[C@@H](O)[C@@H](C)[C@H](OC(C)=O)[C@@H]1C [Rifaximin],0.026 (active)
3,Nc1nc(=O)[nH]cc1F [Flucytosine],0.95 (inactive)
4,CCCCNc1cc(C(=O)O)cc(S(N)(=O)=O)c1Oc1ccccc1 [Bumetanide],0.991 (inactive)
5,CC(=O)N(O)CCCCCNC(=O)CCC(=O)N(O)CCCCCNC(=O)CCC(=O)N(O)CCCCCN [Deferoxamine mesylate],1.07 (inactive)
6,CN1CCN(C(c2ccccc2)c2ccccc2)CC1 [Cyclizine hydrochloride],0.995 (inactive)
7,CCc1nc(N)nc(N)c1-c1ccc(Cl)cc1 [Pyrimethamine],0.201 (active)
8,C[C@]12CC[C@H]3[C@@H](CCC4=CC(=O)CC[C@@]43C)[C@@H]1CC[C@@H]2C(=O)CO [Deoxycorticosterone],1.04 (inactive)
9,NC(N)=Nc1nc(CSCC/C(N)=N/S(N)(=O)=O)cs1 [Famotidine],0.975 (inactive)
10,Nc1ccc(S(=O)(=O)NC(=O)c2ccccc2)cc1 [Sulfabenzamide],1.1 (inactive)
11,Nc1nc(N)c2nc(-c3ccccc3)c(N)nc2n1 [Triamterene],0.935 (inactive)
12,O=C1CN(/N=C/c2ccc(-c3ccc([N+](=O)[O-])cc3)o2)C(=O)N1 [Dantrolene sodium salt],1.03 (inactive)
13,CN(C)CCCN1c2ccccc2CCc2ccc(Cl)cc21 [Clomipramine hydrochloride],0.922 (inactive)
14,CN1CCN(CC(=O)N2c3ccccc3C(=O)Nc3cccnc32)CC1 [Pirenzepine dihydrochloride],1.01 (inactive)
15,COC(c1ccccc1)(c1ccccc1)[C@H](Oc1nc(C)cc(C)n1)C(=O)O [Ambrisentan],1.05 (inactive)
16,CN1CCC(=C2c3ccccc3CCc3sccc32)CC1 [Pizotifen malate],0.936 (inactive)
17,C#C[C@]1(OC(C)=O)CC[C@H]2[C@@H]3CCC4=CC(=NO)CC[C@@H]4[C@H]3CC[C@@]21CC (mixture of isomers) [Norgestimate],0.908 (inactive)
18,Fc1ccc(C(c2ccc(F)cc2)N2CCN(C/C=C/c3ccccc3)CC2)cc1 [Flunarizine dihydrochloride],0.97 (inactive)
19,CNCC(O)c1ccc(OC(=O)C(C)(C)C)c(OC(=O)C(C)(C)C)c1 (centres undefined) [Dipivefrin hydrochloride],0.986 (inactive)
